In PubChem BioAssay (Tox21):
Inconclusive results are not listed. A number with no mark means an inactive call. The call rests on the fitted dose curve; in most records, active means well fitted inhibition curve with a large enough effect in the signal ratio in the repeat runs (not every such curve was filed as active); inconclusive means weak or mixed curves, or effect the other way; inactive means no such curve, though single readings can be large or run the other way; the % refers to the signal ratio.

The compounds below were run against Estrogen receptor beta (Homo sapiens) (UniProt Q92731) (assay: qHTS assay to identify small molecule antagonists of the estrogen receptor beta (ER-beta) signaling pathway (AID 1259378)). Settings: ER-beta-UAS-bla HEK293T, beta-lactamase FRET ratio, 16 h; series mostly up to 92.4 µM; activity, negative = inhibition: at the top concentration.
From the text: National Center for Advancing Translational Sciences [NCATS]
NIH Chemical Genomics Center [NCGC]
U.S. Environmental Protection Agency [EPA]
National Institutes of Environmental Health Sciences [NIEHS]
National Toxicology Program [NTP]
U.S. Food and Drug Administration [FDA]
Estrogen receptor (ER), a nuclear hormone receptor, plays an important role in development, metabolic homeostasis and reproduction. Two subtypes of ER, ER-alpha and ER-beta, have similar expression patterns with some uniqueness in both types. Endocrine disrupting chemicals (EDCs) and their interactions with steroid hormone receptors like ER causes disruption of normal endocrine function. To identify the compounds that inhibit ER signaling, an ER-beta-UAS-bla GripTite cell line (Life Technologies, Madison, WI, USA) containing a beta-lactamase reporter gene under the control of an UAS response element was used to screen Tox21 10K compound library.
Tox21 Assay Protocol Summary:
ER-beta-UAS-bla HEK293T cells were dispensed at 2,000 cells/4 uL of assay medium containing 2% charcoal stripped FBS per well into black wall/clear-bottom 1536-well plates using a Multidrop Combi (ThermoFisher Scientific, Waltham, MA) dispenser. After the assay plates were incubated at a 37C and 5% CO2 for 6 hr, 23 nL of compounds dissolved in DMSO, positive controls or DMSO only was transferred to the assay plate by a Pintool station (Kalypsys, San Diego, CA), followed by addition of 1 uL (1nM as final concentration) of 17-beta-estradiol (E2) in assay medium using a BioRAPTR FRD (Flying Reagent Dispenser, Aurora Discovery, San Diego, CA). The plates were incubated at 37C and 5% CO2 for 16 hr. Then 1 uL of LiveBLAzerTM B/G FRET substrate was added using a Flying Reagent Dispenser, the plates were incubated at room temperature for 2 hours, and fluorescence intensity was measured by an Envision plate reader (PerkinElmer, Shelton, CT).
On the % scale 0 is the no-effect control and ±100 the full control effect.

Estrogen receptor beta (Homo sapiens), sequence (Q92731 whole entry, looked up): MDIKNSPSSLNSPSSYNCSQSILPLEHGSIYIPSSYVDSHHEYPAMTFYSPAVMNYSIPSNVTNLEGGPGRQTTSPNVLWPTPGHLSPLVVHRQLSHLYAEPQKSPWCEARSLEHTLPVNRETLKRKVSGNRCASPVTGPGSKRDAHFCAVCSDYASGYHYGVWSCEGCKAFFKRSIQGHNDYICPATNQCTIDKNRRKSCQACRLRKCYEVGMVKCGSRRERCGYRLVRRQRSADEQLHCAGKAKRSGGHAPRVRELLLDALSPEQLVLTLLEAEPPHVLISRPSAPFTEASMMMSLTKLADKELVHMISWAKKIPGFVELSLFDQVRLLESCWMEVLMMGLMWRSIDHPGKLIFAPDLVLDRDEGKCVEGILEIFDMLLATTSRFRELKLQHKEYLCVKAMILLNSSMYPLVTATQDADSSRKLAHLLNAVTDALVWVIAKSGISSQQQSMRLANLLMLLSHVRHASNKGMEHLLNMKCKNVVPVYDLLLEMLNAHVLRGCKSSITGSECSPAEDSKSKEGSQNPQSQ

Row | SMILES | activity, negative = inhibition
1 | C/C=C(\C)C(=O)OCC/C=C\CC | 15.5%
2 | CNC(=O)NC | -1.9%
3 | CCCCCC1CCCC(=O)O1 (stereo not given) | 0.636%
4 | Cc1ccccc1C(=O)N1CC/C(=N\OS(=O)(=O)O)c2ccc(Cl)cc21 | -3.36% [at 42.5 µM]
5 | CCCCCCCCCCCCCC(=O)OC | 14.5%
6 | COc1cccc2sc(N)nc12 | -0.781%
7 | CCCCCCCCCCCCCCCCI | 2.97% [at 19 µM]
8 | CC(=O)OCCCc1ccccc1 | 7.75%
9 | C=COCCOCCOC=C | -5.42%
10 | C=CCOc1cc(Cl)ccc1C(=O)NCCN(CC)CC | -13.1% [at 42.5 µM]
11 | CCCCCCCCCCCCC1CO1 (stereo not given) | 2.3%
12 | O=C1OC(=O)c2cc(Oc3ccc4c(c3)C(=O)OC4=O)ccc21 | 2.18%
13 | Cc1ccccc1C | 19%
14 | CO[Si](CCCS)(OC)OC | 0.0986%
15 | CC(Cl)COP(=O)(OCC(C)Cl)OCC(C)Cl (stereo not given) | -3.12%
16 | CCOC(=O)CCc1ccccc1 | 4.06%
17 | CC1CCC(C(C)(C)S)C(=O)C1 (stereo not given) | -4.2%
18 | C=CCOC(=O)c1ccc(C(=O)OCC=C)c(C(=O)OCC=C)c1 | -6.5%
19 | CCCOC(=O)CCCCC(=O)OCCC | -3.25%
20 | CC(C)CCC(=O)CCC(C)C | 11%

Row | SMILES | activity, negative = inhibition
21 | CC(C)CCCCCCOC(=O)C1CCCCC1C(=O)OCCCCCCC(C)C (stereo not given) | 15.4%
22 | COc1ccc(OC)c(NC(=O)CC(C)=O)c1 | 4.86%
23 | Nc1ccc(C(=O)OCC(O)CO)cc1 (stereo not given) | 6.44% [at 42.5 µM]
24 | COC(=O)CCC(=O)O | 13%
25 | O=C1NC2NC(=O)NC2N1 (stereo not given) | 6.95%
26 | CCCC(C)CC (stereo not given) | 9.73%
27 | C[C@@H]1C[C@H]2[C@@H]3C[C@H](F)C4=CC(=O)C=C[C@]4(C)[C@@]3(F)[C@@H](O)C[C@]2(C)[C@@]1(O)C(=O)CO | -17% [at 42.5 µM]
28 | CN(C)CCCNCCC#N | 1.36%
29 | CC(=O)OC(C)c1ccccc1 (stereo not given) | 2.85%
30 | CCCCC(C)C(=O)O (stereo not given) | -1.53%
31 | CCOC(=O)CC(CC(=O)OCC)(OC(C)=O)C(=O)OCC | 23.9%
32 | BrC/C=C/CBr | 8.47% [at 19 µM]
33 | CC(=O)N1CCN(c2ccc(O)cc2)CC1 | 4.88% [at 42.5 µM]
34 | O=C(/C=C/c1ccccc1)NCCO | 1.72% [at 42.5 µM]
35 | c1ccc(CNc2ncnc3nc[nH]c23)cc1 | -23.7%
36 | CC(=O)Nc1ccc(C)cc1 | 9.79%
37 | CCOC(=O)CC#N | 4.61%
38 | CCC(C)N (stereo not given) | 16.3%
39 | C[CH2][Ge]([Cl])([CH2]C)[CH2]C | -19.9%
40 | Nc1cc(S(=O)(=O)O)ccc1S(=O)(=O)O | 2.77%
